We go through nine compounds from PubChem BioAssay (NCI).

The nature of assay [1]: NCI Yeast Anticancer Drug Screen. Data for the rad50 strain (AID 155).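 Also: 0% = growth of vehicle-only cultures of the same strain.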 The conditions noted are these: S. cerevisiae rad50 strain growth inhibition, hits give high values. A digest of the protocol:
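Genetically altered yeast (DNA repair pathway); compound treatment; growth inhibition vs vehicle ctrl.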

The nature of assay [2]: NCI Yeast Anticancer Drug Screen. Data for the mec2-1 strain (AID 157). The conditions noted are these: S. cerevisiae mec2-1 strain, hits give high values. A digest of the protocol:
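Vehicle-treated cultures served as reference for growth inhibition of compound-exposed mec2-1 yeast.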

Assay [3] is described as follows: NCI Yeast Anticancer Drug Screen. Data for the sgs1 mgt1 strain (AID 161).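 Also: 0% = growth of cultures given vehicle only.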 The conditions noted are these: S. cerevisiae sgs1 mgt1 strain, hits give high values. A digest of the protocol:
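Genetically altered yeast, compound exposure, growth inhibition relative to vehicle.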

Assay [4] in a line: NCI Yeast Anticancer Drug Screen. Data for the cln2 rad14 strain (AID 165).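 Also: 0% = growth equal to vehicle treated cultures.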 The conditions noted are these: S. cerevisiae cln2 rad14 strain, hits give high values. The gist of the method: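 Each compound was tested on cln2 rad14 yeast. Inhibition of growth was calculated against vehicle-exposed controls.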
Assay [5] can be described thus: NCI Yeast Anticancer Drug Screen. Data for the bub3 strain (AID 167). The conditions noted are these: S. cerevisiae bub3 mutant strain, hits give high values. The gist of the method: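 Yeast carrying a defined mutation is treated with each compound, and growth is compared with that of vehicle-exposed cells to give inhibition.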
A short description of assay [6]: NCI Yeast Anticancer Drug Screen. Data for the mlh1 rad18 strain (AID 175). Conditions: S. cerevisiae mlh1 rad18 strain growth inhibition, hits give high values. A digest of the protocol: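 Vehicle-treated cultures served as the reference for growth inhibition in a yeast strain carrying DNA damage repair alterations exposed to each compound.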
The mark [7] stands for this setting: at 5.0 µM (retest, dose inferred, filed as 0.5).
Where [8] appears, read: at 50.0 µM (retest, dose inferred, filed as 5.0).

SMILES strings stand for the structures. Compounds without any hit were thinned out: in the full panel of roughly 79,000, 15% have a hit. Values without a mark were called inactive. Activity calls are given as the source filed them. Rule as the data show it: active = growth inhibition above about 70%; inactive = the rest.

For the compound `CCCCCCCCCCCCNC(=O)C[n+]1cccc(C(N)=O)c1`, the growth inhibition in assay [1] (setting [7]) is 3%; in assay [1] (setting [8]) it was 88% (active); in assay [1] (at 50.0 µM) it was 79% (active); in assay [2] (setting [7]) it was -3%; in assay [2] (setting [8]), 90% (active); in assay [2] (at 50.0 µM) it was 19.8%. In addition, the growth inhibition in assay [3] (setting [7]) is -2%; in assay [3] (setting [8]), 97% (active); in assay [3] (at 50.0 µM), -2.6%; in assay [4] (setting [7]) it was -6%; in assay [4] (setting [8]), 67%; in assay [4] (at 50.0 µM), 36.4%. The growth inhibition in assay [5] (setting [7]) is -9%; in assay [5] (setting [8]), 76% (active); in assay [5] (at 50.0 µM), 50.8%; in assay [6] (setting [7]), -1%; in assay [6] (setting [8]), 85% (active); in assay [6] (at 50.0 µM), 51.4%.
Take `COC1=C(OC)C(=O)C(SCc2ccco2)=CC1=O`: the growth inhibition in assay [1] (setting [7]) was 37%; in assay [1] (setting [8]) it was 98% (active); in assay [1] (at 50.0 µM), 50.6%; in assay [2] (setting [7]), 29%; in assay [2] (setting [8]) it was 99% (active); in assay [2] (at 50.0 µM), 73.3% (active). Also, the growth inhibition in assay [3] (setting [7]) was 53%; in assay [3] (setting [8]), 99% (active); in assay [3] (at 50.0 µM), 77.3% (active); in assay [4] (setting [7]) it was 51%; in assay [4] (setting [8]), 90% (active); in assay [4] (at 50.0 µM), 36.9%. Besides, the growth inhibition was 56% in assay [5] (setting [7]); 99% (active) in assay [5] (setting [8]); 62.1% in assay [5] (at 50.0 µM); 28% in assay [6] (setting [7]); 77% (active) in assay [6] (setting [8]); 65% in assay [6] (at 50.0 µM).
For the compound `CC(C)(C)Oc1ccc(CC(NC(=O)OCC2c3ccccc3-c3ccccc32)C(=O)O)cc1` (configuration not stated), the growth inhibition in assay [1] (setting [7]) is 9%; in assay [1] (setting [8]), 95% (active); in assay [1] (at 50.0 µM), 90.6% (active); in assay [2] (setting [7]), -11%; in assay [2] (setting [8]) it was 97% (active); in assay [2] (at 50.0 µM) it was 93.2% (active). Further, the growth inhibition in assay [3] (setting [7]) is -9%; in assay [3] (setting [8]), 98% (active); in assay [3] (at 50.0 µM), 90.5% (active); in assay [4] (setting [7]), 33%; in assay [4] (setting [8]), 96% (active); in assay [4] (at 50.0 µM), 91.7% (active). For the same compound, the growth inhibition in assay [5] (setting [7]) is -7%; in assay [5] (setting [8]), 97% (active); in assay [5] (at 50.0 µM), 89.2% (active); in assay [6] (setting [7]) it was -3%; in assay [6] (setting [8]), 96% (active); in assay [6] (at 50.0 µM) it was 90.3% (active).
Consider `c1cc[c]([Sn]([CH]2c3ccccc3-c3ccccc32)([CH]2c3ccccc3-c3ccccc32)[CH]2c3ccccc3-c3ccccc32)cc1`, for which the growth inhibition in assay [1] (setting [7]) is 4%; in assay [1] (setting [8]), 0%; in assay [1] (at 50.0 µM) it was 95.2% (active); in assay [2] (setting [7]) it was 5%; in assay [2] (setting [8]), 2%; in assay [2] (at 50.0 µM) it was 98% (active). Moreover, the growth inhibition in assay [3] (setting [7]) is -1%; in assay [3] (setting [8]), -4%; in assay [3] (at 50.0 µM), 95.5% (active); in assay [4] (setting [7]), 3%; in assay [4] (setting [8]), 6%; in assay [4] (at 50.0 µM), 95% (active). For the same compound, the growth inhibition in assay [5] (setting [7]) is 2%; in assay [5] (setting [8]), -3%; in assay [5] (at 50.0 µM), 97.3% (active); in assay [6] (setting [7]), 4%; in assay [6] (setting [8]), 11%; in assay [6] (at 50.0 µM) it was 96.3% (active).
Turning to `COc1ccc(C2N(Cc3ccc(Cl)cc3)CCN2Cc2ccc(Cl)cc2)cc1`, the growth inhibition in assay [1] (setting [7]) is 9%; in assay [1] (setting [8]) it was 70% (active); in assay [1] (at 50.0 µM), 46.6%; in assay [2] (setting [7]), 9%; in assay [2] (setting [8]), 59%; in assay [2] (at 50.0 µM) it was 32.2%. Further, the growth inhibition was 37% in assay [3] (setting [7]); 89% (active) in assay [3] (setting [8]); 71.2% (active) in assay [3] (at 50.0 µM); 21% in assay [4] (setting [7]); 53% in assay [4] (setting [8]); 69.2% in assay [4] (at 50.0 µM). Besides, the growth inhibition in assay [5] (setting [7]) was 34%; in assay [5] (setting [8]) it was 91% (active); in assay [5] (at 50.0 µM), 25.9%; in assay [6] (setting [7]), 25%; in assay [6] (setting [8]) it was 72% (active); in assay [6] (at 50.0 µM), 50.5%.
For the compound `CCCCCC(=O)NNc1ccccc1`, the growth inhibition in assay [1] (setting [7]) is 18%; in assay [1] (setting [8]), 89% (active); in assay [1] (at 50.0 µM) it was 85.3% (active); in assay [2] (setting [7]), 1%; in assay [2] (setting [8]) it was 76% (active); in assay [2] (at 50.0 µM) it was 42.6%. The growth inhibition in assay [3] (setting [7]) was 5%; in assay [3] (setting [8]), 48%; in assay [3] (at 50.0 µM) it was 80% (active); in assay [4] (setting [7]), 0%; in assay [4] (setting [8]), 51%; in assay [4] (at 50.0 µM), 78% (active). Further, the growth inhibition in assay [5] (setting [7]) is 9%; in assay [5] (setting [8]), 95% (active); in assay [5] (at 50.0 µM) it was 83.1% (active); in assay [6] (setting [7]), 22%; in assay [6] (setting [8]), 93% (active); in assay [6] (at 50.0 µM), 90.8% (active).
On to `Cc1ccc(NCCN(C)C)c2c(=O)c3c(O)cccc3sc12`, for which the growth inhibition is 95% (active) in assay [1] (setting [7]); 99% (active) in assay [1] (setting [8]); 67.3% in assay [1] (at 50.0 µM); 13% in assay [2] (setting [7]); 100% (active) in assay [2] (setting [8]); 54.3% in assay [2] (at 50.0 µM). Moreover, the growth inhibition is 30% in assay [3] (setting [7]); 98% (active) in assay [3] (setting [8]); 60.7% in assay [3] (at 50.0 µM); 11% in assay [4] (setting [7]); 99% (active) in assay [4] (setting [8]); 58.7% in assay [4] (at 50.0 µM). The growth inhibition in assay [5] (setting [7]) was 9%; in assay [5] (setting [8]), 99% (active); in assay [5] (at 50.0 µM), 49.5%; in assay [6] (setting [7]), 29%; in assay [6] (setting [8]) it was 99% (active); in assay [6] (at 50.0 µM), 55.8%.
Regarding `C/C(=N/Nc1ccc([N+](=O)[O-])cc1[N+](=O)[O-])C(=O)O`, the growth inhibition in assay [1] (setting [7]) is 11%; in assay [1] (setting [8]), 69%; in assay [1] (at 50.0 µM) it was 95.3% (active); in assay [2] (setting [7]) it was 2%; in assay [2] (setting [8]), 63%; in assay [2] (at 50.0 µM), 59.8%. The growth inhibition in assay [3] (setting [7]) was -1%; in assay [3] (setting [8]) it was 76% (active); in assay [3] (at 50.0 µM), 97.5% (active); in assay [4] (setting [7]), -1%; in assay [4] (setting [8]), 21%; in assay [4] (at 50.0 µM) it was 13.2%. The growth inhibition in assay [5] (setting [7]) is -1%; in assay [5] (setting [8]), 72% (active); in assay [5] (at 50.0 µM), 98.5% (active); in assay [6] (setting [7]) it was -2%; in assay [6] (setting [8]), 91% (active); in assay [6] (at 50.0 µM), 96.8% (active).
For `Cc1ccc2sc(=S)sc2c1`, the growth inhibition in assay [1] (setting [7]) is -2%; in assay [1] (setting [8]) it was 32%; in assay [1] (at 50.0 µM) it was 59.5%; in assay [2] (setting [7]), -3%; in assay [2] (setting [8]), 53%; in assay [2] (at 50.0 µM) it was 25.4%. In addition, the growth inhibition is -2% in assay [3] (setting [7]); 40% in assay [3] (setting [8]); 40.4% in assay [3] (at 50.0 µM); 0% in assay [4] (setting [7]); 77% (active) in assay [4] (setting [8]); 74.2% (active) in assay [4] (at 50.0 µM). Further, the growth inhibition is 7% in assay [5] (setting [7]); 65% in assay [5] (setting [8]); 95.3% (active) in assay [5] (at 50.0 µM); -19% in assay [6] (setting [7]); 69% in assay [6] (setting [8]); 72.3% (active) in assay [6] (at 50.0 µM).
